PubChem BioAssay
Results filed as inconclusive are left out. Calls of active or inactive are those of the source.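 How the source made its calls, unless noted: active means differentiation response of at least 50%, scaled between solvent and reference control, from cells with both markers; inactive means the rest.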

How the values were obtained:
[1] = rapamycin-like changes in RPL19A-GFP expression – cell-based, S. cerevisiae, multiplex flow cytometry, primary screen (AID 1862; in the data active means percent of DMSO control GFP below about 86%;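 further: lower values mimic rapamycin by blocking the RPL19A rise seen in DMSO cells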); settings: S. cerevisiae RPL19A-GFP strain, flow cytometry fluorescence, 3 h; at 10 µM; stronger effect = lower value
[2] = TOR pathway GLN3 branch reporter MEP2-GFP changes – S. cerevisiae, multiplex flow cytometry, primary screen (AID 1867;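 active means GFP response, as percent of the DMSO control, above the screen-wide mean plus 3 SD, about 139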;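 further: median GFP channel fluorescence of barcode-gated MEP2-GFP cells measured by flow cytometry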); settings: S. cerevisiae MEP2-GFP strain, 3 h, at 10 µM, stronger effect = higher value, 100% means same as DMSO wells
[3] = TOR pathway RTG branch CIT2 reporter changes – S. cerevisiae, GFP fusion, multiplex flow cytometry, primary screen (AID 1870;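 active means percent response above a set limit, the screen-wide mean plus 3 SD, cut at about 130% in these data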;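 further: barcoded CIT2-GFP strain pooled with four other GFP strains with rapamycin as positive control; median GFP fluorescence per well over plate mean of DMSO wells so 100% = DMSO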); settings: S. cerevisiae CIT2-GFP expression, 3 h, at 10 µM, stronger effect = higher value
[4] = TOR pathway LAP4-GFP level changes – S. cerevisiae, multiplex flow cytometry, primary screen (AID 1873;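 active means GFP signal, as percent of the solvent control, above the screen mean plus 3 SD, about 149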); settings: S. cerevisiae LAP4-GFP expression, 3 h, at 10 µM, stronger effect = higher value
[5] = yeast AGP1-GFP level changes, GLN3 branch – cell-based, multiplex flow cytometry, S. cerevisiae, primary screen (AID 1887;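 active means GFP signal above the screen-wide mean plus 3 SD, that is over about 124.5% of the solvent control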;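 further: AGP1-GFP fusion strain of S. cerevisiae within a five-strain barcoded multiplex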); settings: 3 h, at 10 µM, stronger effect = higher value
[6] = reduced mouse 2C T cell binding to pMHC/ICAM-1 vesicles – MLPCN validation set, flow cytometry, LFA-1/ICAM-1 modulator project, pilot screen (AID 2523;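 active means response below a set limit, under 55% cells CD8-positive and vesicle-bound, and CD8 cells' 90th-percentile brightness under 279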;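 on vesicle binding response: mean PE anti-B7-1 fluorescence of CD8+ cells relative to row control; 100% = QL9-loaded vesicles with DMSO vehicle in the same plate row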); settings: 2C mouse CD8+ T cells, at 7 µM, stronger effect = lower value; double positive events: measured here: CD8+/vesicle+ event percentage
[7] = molecular target: Integrin beta-1 (Homo sapiens) + Integrin alpha-4 (Homo sapiens) (UniProt P13612+P05556); assay: alpha4beta1 integrin LIBS antibody binding reduction – U937 cells, HUTS-21 mAb, flow cytometry, validation set, VLA-4 allosteric modulator project, pilot screen (AID 2674;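 active means inhibition above 50%, about 3 SD of the validation set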;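 further: antibody binding induced by the VLA-4 ligand LDV present at three times its Kd; 0% = LDV ligand with antibody and no compound and 100% = antibody without LDV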); settings: HUTS-21 LIBS mAb binding, at 6.7 µM, stronger effect = higher value, binding induced by LDV ligand
[8] = calorie-restriction mimetic ROS inhibitors, yeast – validation compound set, pilot screen (AID 2706;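 active means superoxide response below 65% of plate, a cut near 3 SD across the whole screen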;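 further: yeast exposed to compound for one week at 30 degrees C before staining; 100% = mean of all compound wells on the same plate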); settings: S. cerevisiae aging, superoxide DHE fluorescence; at 10 µM; stronger effect = lower value
[9] = molecular target: Beta-adrenergic receptor kinase 1 (Homo sapiens) (UniProt P25098); assay: GRK2 binders displacing RNA aptamer, biochemical, validation, human GRK2, bead flow cytometry (AID 488806;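 active means aptamer binding inhibition above 30%, about 3 SD of noise from non-fluorescent compounds; inactive means inhibition at or below 30%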); settings: bead-bound GRK2, FAM-aptamer displacement, at 10 µM, stronger effect = higher value
[10] = molecular target: Beta-2 adrenergic receptor (Homo sapiens) (UniProt P07550); assay: agonist-induced loss of surface beta2AR – cell-based, FAP fluorogen, flow cytometry, validation set, pilot screen (AID 504459;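 active means percent response above 42, roughly 3 SD of non-fluorescent test compounds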;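 further: agonist-driven loss of surface beta2AR via internalization measured by FAP dye flow cytometry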); settings: Am2.2-beta2AR cells, at 10 µM, stronger effect = higher value
[11] = molecular target: AP-2 complex subunit beta (Homo sapiens) (UniProt P63010); assay: beta-arrestin/AP2 interaction blockers – biochemical, validation set, GST-AP2 beads, flow cytometry, pilot screen (AID 504541;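 active means inhibition above 54%, about 3 SD of non-fluorescent compounds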;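 further: AP2 carries R879A mutation and is captured from E. coli lysate; bead-bound FITC arrestin peptide fluorescence measuring arrestin peptide binding to AP2; 0% = DMSO wells and 100% = excess unlabeled arrestin peptide control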); settings: FITC arrestin peptide, at 10 µM, stronger effect = higher value, AP2 beta2 appendage fragment, R879A mutant
[12] = cytosolic pH regulators acting via V-ATPase – S. cerevisiae, pHLuorin, HTS validation (AID 504600; in the data active means response above about 15%;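 further: plate controls were DMSO for no effect and reference compound for full effect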); settings: V-ATPase proton transport, at 10 µM, stronger effect = higher value
[13] = test system: anti-desmoglein-3 scFv antibody binding to human DSG3; assay: blockers of pathogenic pemphigus antibody–desmoglein-3 binding – biochemical, validation compound set, bead-based, flow cytometry, pilot screen (AID 588368;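 active means binding below the plate cutoff, the plate median minus 3 SD, with a reading above zero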;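 further: signal is the median channel fluorescence of bead-bound GFP antibody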); settings: Protein G beads, DSG3-Fc, scFv-GFP binding, at 10 µM, stronger effect = lower value
[14] = Nile Red efflux blockade in pump-expressing yeast – validation compound set, multiplex, phenotypic, pilot screen (AID 588506;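 active means efflux inhibition above 0.42, the validation set average plus 4 SD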;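 further: Nile Red retained in cells so higher fluorescence means more efflux inhibition; 0 = negative control wells and 1 = enniatin B 25 µM full block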); settings: S. cerevisiae pump-expressing triplex, Nile Red efflux flow cytometry; at 10 µM; stronger effect = higher value; the pumps come from Candida albicans
[15] = molecular target: ATP-binding cassette sub-family B member 6 (Homo sapiens) (UniProt Q9NP58); assay: blockers of ABCB6-driven porphyrin uptake – K562-ABCB6 cells, flow cytometry, validation set, pilot screen (AID 588550;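 active means inhibition above the screen-wide mean plus 3 SD, about 51%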;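 further: 0% = DMSO wells and 100% = benzethonium chloride 70 µM positive control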); settings: K562-ABCB6 porphyrin accumulation, 1 h, at 10 µM, stronger effect = higher value
[16] = AML differentiation inducers, ER-HoxA9 marrow cells – cell-based, GFP/MAC1 double positive, flow cytometry, validation set, primary screen (AID 588685); settings: stronger effect = higher value, normalized: vehicle 0, fulvestrant 100;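 further: compound exposure lasts four days before antibody staining and flow analysis; 0% = DMSO wells and 100% = 5 µM fulvestrant positive control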

Sequence of ATP-binding cassette sub-family B member 6 (Homo sapiens) (Q9NP58 whole entry, looked up): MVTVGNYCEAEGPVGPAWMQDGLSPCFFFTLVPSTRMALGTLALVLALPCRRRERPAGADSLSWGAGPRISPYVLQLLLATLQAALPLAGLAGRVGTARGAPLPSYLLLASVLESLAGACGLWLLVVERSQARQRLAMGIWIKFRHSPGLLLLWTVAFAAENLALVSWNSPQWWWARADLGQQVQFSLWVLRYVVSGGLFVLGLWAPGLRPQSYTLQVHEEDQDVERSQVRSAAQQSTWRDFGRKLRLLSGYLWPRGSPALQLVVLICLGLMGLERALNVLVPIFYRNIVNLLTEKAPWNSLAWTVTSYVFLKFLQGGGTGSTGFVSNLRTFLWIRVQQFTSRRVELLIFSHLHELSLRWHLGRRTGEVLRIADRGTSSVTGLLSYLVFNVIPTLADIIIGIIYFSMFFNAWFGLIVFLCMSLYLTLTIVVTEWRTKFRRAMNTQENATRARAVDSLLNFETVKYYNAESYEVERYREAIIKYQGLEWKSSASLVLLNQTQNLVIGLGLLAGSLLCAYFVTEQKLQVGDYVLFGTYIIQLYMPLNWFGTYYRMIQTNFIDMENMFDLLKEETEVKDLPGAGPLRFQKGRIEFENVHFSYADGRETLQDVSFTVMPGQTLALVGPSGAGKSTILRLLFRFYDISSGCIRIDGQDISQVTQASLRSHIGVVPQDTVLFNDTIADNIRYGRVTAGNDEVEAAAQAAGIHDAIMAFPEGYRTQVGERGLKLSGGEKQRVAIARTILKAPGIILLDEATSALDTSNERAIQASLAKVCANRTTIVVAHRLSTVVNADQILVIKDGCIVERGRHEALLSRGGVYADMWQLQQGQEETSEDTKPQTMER
Sequence of Beta-adrenergic receptor kinase 1 (Homo sapiens) (P25098 whole entry, looked up): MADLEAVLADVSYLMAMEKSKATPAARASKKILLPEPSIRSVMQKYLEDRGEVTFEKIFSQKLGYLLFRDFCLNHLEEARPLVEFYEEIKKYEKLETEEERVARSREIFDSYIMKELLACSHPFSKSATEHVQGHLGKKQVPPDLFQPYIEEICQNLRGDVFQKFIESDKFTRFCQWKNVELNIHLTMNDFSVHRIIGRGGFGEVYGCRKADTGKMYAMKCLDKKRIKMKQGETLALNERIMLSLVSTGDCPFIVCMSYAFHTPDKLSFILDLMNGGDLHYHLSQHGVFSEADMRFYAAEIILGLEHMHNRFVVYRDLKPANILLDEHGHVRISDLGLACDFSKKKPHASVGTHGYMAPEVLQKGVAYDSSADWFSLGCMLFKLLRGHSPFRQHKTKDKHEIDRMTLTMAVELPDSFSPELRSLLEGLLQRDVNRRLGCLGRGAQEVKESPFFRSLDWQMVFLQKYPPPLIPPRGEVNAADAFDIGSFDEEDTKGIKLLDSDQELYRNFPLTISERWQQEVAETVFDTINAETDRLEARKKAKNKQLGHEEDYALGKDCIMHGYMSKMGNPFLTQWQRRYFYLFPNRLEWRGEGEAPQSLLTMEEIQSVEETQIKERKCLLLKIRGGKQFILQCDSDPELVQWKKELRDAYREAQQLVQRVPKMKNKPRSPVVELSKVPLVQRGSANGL
Sequence of Beta-2 adrenergic receptor (Homo sapiens) (P07550 whole entry, looked up): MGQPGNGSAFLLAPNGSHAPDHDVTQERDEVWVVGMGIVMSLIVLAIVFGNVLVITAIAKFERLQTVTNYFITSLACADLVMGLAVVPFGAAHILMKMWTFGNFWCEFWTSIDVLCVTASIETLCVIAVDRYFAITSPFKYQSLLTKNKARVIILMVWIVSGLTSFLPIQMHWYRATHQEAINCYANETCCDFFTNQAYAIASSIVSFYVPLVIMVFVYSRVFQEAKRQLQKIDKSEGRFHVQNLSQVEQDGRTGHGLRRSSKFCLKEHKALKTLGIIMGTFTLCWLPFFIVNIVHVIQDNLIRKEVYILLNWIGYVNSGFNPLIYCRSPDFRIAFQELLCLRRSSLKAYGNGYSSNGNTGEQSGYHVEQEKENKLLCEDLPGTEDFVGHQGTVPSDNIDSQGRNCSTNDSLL
Sequence of Integrin beta-1 (Homo sapiens) + Integrin alpha-4 (Homo sapiens) (P05556 whole entry, looked up): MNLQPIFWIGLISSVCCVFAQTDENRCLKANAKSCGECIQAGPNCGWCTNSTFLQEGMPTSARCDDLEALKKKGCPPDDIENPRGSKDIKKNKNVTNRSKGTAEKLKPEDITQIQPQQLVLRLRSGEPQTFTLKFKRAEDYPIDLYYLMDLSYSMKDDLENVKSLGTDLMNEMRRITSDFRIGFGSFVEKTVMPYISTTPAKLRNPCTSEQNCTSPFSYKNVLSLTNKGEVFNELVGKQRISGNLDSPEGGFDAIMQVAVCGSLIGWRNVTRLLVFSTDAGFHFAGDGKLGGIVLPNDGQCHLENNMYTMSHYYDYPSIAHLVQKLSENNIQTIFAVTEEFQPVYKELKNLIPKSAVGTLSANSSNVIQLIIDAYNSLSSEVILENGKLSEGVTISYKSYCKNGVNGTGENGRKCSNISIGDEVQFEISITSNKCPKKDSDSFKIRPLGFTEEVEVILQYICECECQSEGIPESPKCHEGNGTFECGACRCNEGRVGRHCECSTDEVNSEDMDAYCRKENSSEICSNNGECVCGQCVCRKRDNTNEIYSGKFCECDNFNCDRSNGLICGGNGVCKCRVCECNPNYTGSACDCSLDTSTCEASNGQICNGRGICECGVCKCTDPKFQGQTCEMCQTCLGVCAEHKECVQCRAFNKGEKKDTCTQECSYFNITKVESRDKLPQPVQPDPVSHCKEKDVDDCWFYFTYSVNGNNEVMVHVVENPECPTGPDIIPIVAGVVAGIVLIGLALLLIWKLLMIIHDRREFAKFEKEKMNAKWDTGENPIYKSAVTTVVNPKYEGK
Sequence of Integrin beta-1 (Homo sapiens) + Integrin alpha-4 (Homo sapiens) (P13612 whole entry, looked up): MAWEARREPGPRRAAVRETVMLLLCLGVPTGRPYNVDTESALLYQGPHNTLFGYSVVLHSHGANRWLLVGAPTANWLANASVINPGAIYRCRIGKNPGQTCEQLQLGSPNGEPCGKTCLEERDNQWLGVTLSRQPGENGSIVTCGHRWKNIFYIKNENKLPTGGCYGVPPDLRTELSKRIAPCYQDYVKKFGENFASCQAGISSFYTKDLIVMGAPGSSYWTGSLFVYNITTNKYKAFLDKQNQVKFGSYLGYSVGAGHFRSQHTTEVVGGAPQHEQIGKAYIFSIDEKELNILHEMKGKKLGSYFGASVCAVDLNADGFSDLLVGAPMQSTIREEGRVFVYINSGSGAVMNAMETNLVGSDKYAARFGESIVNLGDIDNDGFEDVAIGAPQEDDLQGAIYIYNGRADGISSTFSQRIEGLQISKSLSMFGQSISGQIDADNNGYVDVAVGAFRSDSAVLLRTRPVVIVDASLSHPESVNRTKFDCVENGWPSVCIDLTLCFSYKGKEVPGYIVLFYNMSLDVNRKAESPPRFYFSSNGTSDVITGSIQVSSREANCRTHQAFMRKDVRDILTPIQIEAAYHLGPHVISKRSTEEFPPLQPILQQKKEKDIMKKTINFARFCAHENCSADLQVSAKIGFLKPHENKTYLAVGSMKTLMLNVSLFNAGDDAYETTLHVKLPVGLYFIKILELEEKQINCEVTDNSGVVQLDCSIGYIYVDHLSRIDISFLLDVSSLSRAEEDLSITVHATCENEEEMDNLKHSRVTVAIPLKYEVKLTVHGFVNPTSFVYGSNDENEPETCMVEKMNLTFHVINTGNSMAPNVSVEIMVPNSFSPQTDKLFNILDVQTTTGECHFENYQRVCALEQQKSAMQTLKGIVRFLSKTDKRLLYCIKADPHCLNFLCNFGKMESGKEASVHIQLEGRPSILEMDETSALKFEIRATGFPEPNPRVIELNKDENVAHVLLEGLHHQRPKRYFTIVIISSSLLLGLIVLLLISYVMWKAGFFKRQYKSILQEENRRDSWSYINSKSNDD
Sequence of AP-2 complex subunit beta (Homo sapiens) (P63010 whole entry, looked up, the tested form may be a part, one chain of several): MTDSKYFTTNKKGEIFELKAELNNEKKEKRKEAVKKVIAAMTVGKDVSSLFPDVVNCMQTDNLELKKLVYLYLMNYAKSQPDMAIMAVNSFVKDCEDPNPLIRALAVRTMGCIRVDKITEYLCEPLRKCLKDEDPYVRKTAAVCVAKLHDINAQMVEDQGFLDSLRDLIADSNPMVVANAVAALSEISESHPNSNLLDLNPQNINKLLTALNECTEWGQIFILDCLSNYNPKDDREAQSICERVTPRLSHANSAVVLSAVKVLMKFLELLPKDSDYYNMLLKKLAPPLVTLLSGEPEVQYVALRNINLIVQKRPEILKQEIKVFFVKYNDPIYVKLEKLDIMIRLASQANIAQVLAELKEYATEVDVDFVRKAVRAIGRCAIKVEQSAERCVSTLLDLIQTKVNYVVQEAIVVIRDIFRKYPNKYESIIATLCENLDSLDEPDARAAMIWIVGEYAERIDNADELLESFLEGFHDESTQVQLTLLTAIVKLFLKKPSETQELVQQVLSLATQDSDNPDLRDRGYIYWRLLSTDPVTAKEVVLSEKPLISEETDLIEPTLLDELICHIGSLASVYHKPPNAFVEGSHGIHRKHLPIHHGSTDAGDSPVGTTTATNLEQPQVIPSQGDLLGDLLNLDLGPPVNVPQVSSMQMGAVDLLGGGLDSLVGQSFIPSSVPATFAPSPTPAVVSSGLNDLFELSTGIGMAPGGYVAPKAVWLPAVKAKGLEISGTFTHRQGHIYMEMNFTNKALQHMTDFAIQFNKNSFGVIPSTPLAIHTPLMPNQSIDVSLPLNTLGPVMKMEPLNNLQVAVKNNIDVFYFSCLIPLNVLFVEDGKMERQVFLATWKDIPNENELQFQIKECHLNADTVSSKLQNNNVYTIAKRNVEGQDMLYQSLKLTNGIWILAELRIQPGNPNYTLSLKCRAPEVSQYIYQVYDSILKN

Structure (SMILES)	percent of DMSO control GFP [1]	GFP response vs DMSO [2]	percent response of DMSO control [3]	GFP response vs DMSO [4]	GFP response, % of DMSO [5]	double positive events [6]	vesicle binding response [6]	inhibition [7]	superoxide response (% of plate) [8]	aptamer binding inhibition [9]	response [10]	inhibition [11]	response [12]	binding (% of control) [13]	efflux inhibition (fraction of control) [14]	inhibition [15]	differentiation response [16]
Cc1cccc2c(C(=O)O)cc(-c3cccnc3)nc12	104% (inactive)	105% (inactive)	95.4% (inactive)	98% (inactive)	101% (inactive)	63.5%	140% (inactive)	3.7% (inactive)	102% (inactive)	0% (inactive)	-8.08% (inactive)	-0.94% (inactive)	2.28% (inactive)	95% (inactive)	-0.01 (inactive)	-3% (inactive)	7.09% (inactive)
O=C1CC[C@@H](CN(Cc2ccccc2)Cc2cn[nH]c2-c2cc3ccccc3o2)N1	101% (inactive)	108% (inactive)	99.6% (inactive)	110% (inactive)	114% (inactive)	63.1%	198% (inactive)	-4.52% (inactive)	93.3% (inactive)	5% (inactive)	40.3% (inactive)	2.07% (inactive)	3.87% (inactive)	101% (inactive)	0.38 (inactive)	1% (inactive)	-7.94% (inactive)
CSCC[C@H](NC(=O)Nc1ccc(C)cc1C)C(=O)O	99.3% (inactive)	103% (inactive)	99.6% (inactive)	95.7% (inactive)	96.5% (inactive)	56.7%	178% (inactive)	3.67% (inactive)	101% (inactive)	6% (inactive)	3.91% (inactive)	6.83% (inactive)	-0.26% (inactive)	94.5% (inactive)	-0.17 (inactive)	7% (inactive)	-7.2% (inactive)
Nc1cc(-c2ccncc2)c[nH]c1=O	103% (inactive)	103% (inactive)	112% (inactive)	102% (inactive)	105% (inactive)	63.1%	184% (inactive)	-11.8% (inactive)	82.5% (inactive)	-6% (inactive)	8.85% (inactive)	-8.58% (inactive)	-0.06% (inactive)	105% (inactive)	0.015 (inactive)	-6% (inactive)	-4.57% (inactive)
COc1ccc(/C=C/C(=O)c2cc3cccc(OC)c3oc2=O)cc1	103% (inactive)	106% (inactive)	103% (inactive)	106% (inactive)	95.7% (inactive)	57.4%	172% (inactive)	-11.8% (inactive)	107% (inactive)	0% (inactive)	7.46% (inactive)	4.15% (inactive)	1.33% (inactive)	96% (inactive)	0.03 (inactive)	-11% (inactive)	2.74% (inactive)
COc1cc(OC)c(-c2nc3cnccc3n2C)cc1OC	104% (inactive)	100% (inactive)	115% (inactive)	103% (inactive)	102% (inactive)	61.8%	192% (inactive)	-4.6% (inactive)	97% (inactive)	0% (inactive)	-4.1% (inactive)	-2.31% (inactive)	4.97% (inactive)	97.6% (inactive)	-0.01 (inactive)	-11% (inactive)	3.18% (inactive)
N#C/C(=C\c1ccc(O)c(O)c1)C(=O)NCCCc1ccccc1	102% (inactive)	101% (inactive)	98.3% (inactive)	108% (inactive)	116% (inactive)	62.1%	206% (inactive)	-13% (inactive)	93.6% (inactive)	-1% (inactive)	13.4% (inactive)	25.2% (inactive)	-4.8% (inactive)	103% (inactive)	0.08 (inactive)	-1% (inactive)	3.88% (inactive)
COc1ccc(C(=O)COc2ccc(F)cc2)c(O)c1	106% (inactive)	98.3% (inactive)	106% (inactive)	96% (inactive)	97.6% (inactive)	60.6%	253% (inactive)	-7.72% (inactive)	86.7% (inactive)	1% (inactive)	-9.67% (inactive)	1.75% (inactive)	2.77% (inactive)	94.5% (inactive)	-0.04 (inactive)	1% (inactive)	1.22% (inactive)
COc1ccc(C(Cl)=C(c2ccc(OC)cc2)c2ccc(OC)cc2)cc1	102% (inactive)	109% (inactive)	91.9% (inactive)	90.7% (inactive)	98% (inactive)	62.9%	934% (inactive)	-8.75% (inactive)	95.2% (inactive)	4% (inactive)	1.32% (inactive)	18.5% (inactive)	-2.47% (inactive)	95.8% (inactive)	0.18 (inactive)	7% (inactive)	6.11% (inactive)
O=C(Nc1ccc(C(=O)NC2CCCCC2)cc1)c1cccnc1	99.5% (inactive)	101% (inactive)	107% (inactive)	119% (inactive)	105% (inactive)	57.6%	232% (inactive)	-0.43% (inactive)	113% (inactive)	1% (inactive)	-3.04% (inactive)	-15.9% (inactive)	1.36% (inactive)	95.1% (inactive)	-0.17 (inactive)	13% (inactive)	-4% (inactive)
CC(C)[C@H]1CN(C)CCN1Cc1cn(C)nc1-c1cccc(Cl)c1	105% (inactive)	104% (inactive)	98.9% (inactive)	90.1% (inactive)	102% (inactive)	58.1%	48.9% (inactive)	3.7% (inactive)	104% (inactive)	-1% (inactive)	-4.02% (inactive)	19.9% (inactive)	-0.96% (inactive)	99.3% (inactive)	0.3 (inactive)	1% (inactive)	3.18% (inactive)
NC(=O)c1cnccn1	101% (inactive)	110% (inactive)	92.5% (inactive)	110% (inactive)	111% (inactive)	60.5%	240% (inactive)	10.8% (inactive)	102% (inactive)	9% (inactive)	-6.65% (inactive)	-9.13% (inactive)	11.1% (inactive)	102% (inactive)	-0.09 (inactive)	2% (inactive)	25.6% (inactive)
CCc1ccc(/C=C2\Oc3cc(OC(=O)N4CCOCC4)ccc3C2=O)cc1	98.7% (inactive)	99.6% (inactive)	83.4% (inactive)	125% (inactive)	79.8% (inactive)	64.9%	164% (inactive)	11.7% (inactive)	173% (inactive)	4% (inactive)	-17.4% (inactive)	-5.57% (inactive)	1.83% (inactive)	99.3% (inactive)	0.29 (inactive)	0% (inactive)	6.83% (inactive)
COc1ccc(C2CC(c3c(O)cc(C)oc3=O)=NCCS2)c(OC)c1 (stereo unspecified)	102% (inactive)	108% (inactive)	111% (inactive)	86.8% (inactive)	96.4% (inactive)	64.5%	818% (inactive)	36.9% (inactive)	92% (inactive)	1% (inactive)	19.6% (inactive)	1.7% (inactive)	0.66% (inactive)	108% (inactive)	0.14 (inactive)	-46% (inactive)	-4.64% (inactive)
CC(NC(=O)c1cccnc1)C(=O)O (stereo unspecified)	105% (inactive)	98.5% (inactive)	114% (inactive)	78.6% (inactive)	90.5% (inactive)	53.1%	54.6% (active)	-5.89% (inactive)	94.6% (inactive)	4% (inactive)	-9.77% (inactive)	0.46% (inactive)	-5.71% (inactive)	99.1% (inactive)	-0.1 (inactive)	8% (inactive)	-7.2% (inactive)
COc1ccc(CCN(C)Cc2nc(Cc3ccc(OC)c(OC)c3)no2)cc1OC	100% (inactive)	105% (inactive)	102% (inactive)	109% (inactive)	108% (inactive)	62.5%	222% (inactive)	15.1% (inactive)	92.6% (inactive)	1% (inactive)	-13.9% (inactive)	2.64% (inactive)	8.73% (inactive)	98.8% (inactive)	0 (inactive)	1% (inactive)	29.5% (inactive)
COc1cc2c(cc1OC)CN(C(=O)c1ccc(S(=O)(=O)N(C)c3ccccc3)cc1)CC2	95.9% (inactive)	101% (inactive)	99.6% (inactive)	115% (inactive)	111% (inactive)	73.5%	605% (inactive)	5.69% (inactive)	57.5% (active)	1% (inactive)	-14.1% (inactive)	-6.13% (inactive)	1.25% (inactive)	96.2% (inactive)	0 (inactive)	5% (inactive)	1.91% (inactive)
Cc1ccc(C2CC(c3cccs3)=NN2C(=O)c2ccco2)o1 (stereo unspecified)	92.6% (inactive)	87.6% (inactive)	89.3% (inactive)	82.8% (inactive)	87% (inactive)	62.2%	135% (inactive)	2.93% (inactive)	106% (inactive)	-1% (inactive)	-25.7% (inactive)	-17.3% (inactive)	-7.57% (inactive)	107% (inactive)	0.275 (inactive)	-1% (inactive)	1.28% (inactive)
